Source: PubChem BioAssay (NCI)
Compounds without any hit were thinned out: in the full panel of roughly 83,000, 20% have a hit.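 Percent growth is the endpoint: 0 to 100 indicates growth inhibition (40 means 60% inhibition), 0 means no net growth, and negative values indicate cell death.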 Active and inactive are the calls of the source. How the source made its calls: active means growth percent below 10; inactive means the rest.

These compounds were tested on NCI/ADR-RES ovarian (assay: NCI-60 one-dose screen, 48 h (100 = growth as untreated, 0 = no growth, -100 = all killed)). Settings: 10 µM unless noted.

SMILES	growth
C[C@H]1[C@H](C)CC[C@]2(C(=O)NCC#CCN3CCN(C)CC3)CC[C@]3(C)C(=CC[C@@H]4[C@@]5(C)Cc6c([nH]c7ccccc67)C(C)(C)[C@@H]5CC[C@]43C)[C@H]12	82.8% (inactive)
COc1cc2nc(-c3ccc(C(F)(F)F)cc3)cc(OCCCN3CCOCC3)c2cc1OC	40.4% (inactive)
O=C1c2c(c3c4cccc(F)c4[nH]c3c3ccc4ccccc4c23)C(=O)N1O	64.2% (inactive)
O=C1OC(Cc2ccccc2)C1c1ccccc1 (stereo not drawn)	105% (inactive)
COc1cccc(/C=N/NC(=O)c2cnn3c2NC(c2ccccc2)C3)c1Oc1ccccc1 (stereo not drawn)	87.9% (inactive)
COc1ccc(NC(=O)c2cc(NCc3cc(O)ccc3O)ccc2O)cc1	101% (inactive)
COc1cc2nc(-c3ccc(Cl)cc3)cc(OCCCN3CCCC3)c2cc1OC	47.3% (inactive)
COc1ccc(C/C(=C(\C)c2ccc(OCCN3CCCC3)cc2)c2ccc(OCCN3CCCC3)cc2)cc1	78.3% (inactive)
COc1cc(NC(C)CCCNC(=O)CCC(=O)NCCCNCCCCCCCCNCCCNC(=O)CCC(=O)NCCCC(C)Nc2cc(OC)cc3cccnc23)c2ncccc2c1 (stereo not drawn)	91.7% (inactive)
COc1ccc(Cc2cnc(NC(=O)c3ccc4c(c3)OCCO4)s2)cc1	-1.17% (active)
CC(=O)N1c2ccccc2NC2=C(C(=O)NC2(C)C)C1c1ccco1 (stereo not drawn)	102% (inactive)
O=S(=O)(NCCNc1nccc(-c2c(-c3cccc(F)c3)nc3sccn23)n1)c1ccc(Cl)cc1	67.7% (inactive)
CC(Sc1nc2sc3c(c2c(=O)n1-c1ccc(Cl)cc1)CCCC3)C(=O)Nc1nc(-c2ccc(Br)cc2)cs1 (stereo not drawn)	95.6% (inactive)
C[C@@H](Nc1ncnc2ccc(-c3cnc(N)nc3)cc12)c1ccc(F)cc1	86% (inactive)
CC1(C)CC[C@]23CC[C@]4(C)[C@H](CC[C@@H]5[C@@]6(C)CCCNC(C)(C)[C@@H]6CC[C@]54C)[C@H]2[C@H]1OC3	-19.6% (active)
COc1ccc(C(=O)c2nc3ccccc3n2CC(=O)c2ccc(Cl)cc2)cc1	-45.6% (active)

The compounds below were run on T-47D breast in the same assay as above. Settings: 10 µM unless noted.

SMILES	growth
CCCCCN1C=C/C(=C\C(=O)N(C)c2ccc(Oc3ccccc3)cc2)c2ccccc21	54.1% (inactive)
CNC(=O)c1cncc(Cn2nc(C)c(NC(=O)c3ccc(COc4ccc(C(F)(F)F)cc4C)cc3)c2C)c1	29.7% (inactive)
Nc1c(C(=O)Nc2ccnc3ccccc23)sc2nc3c(cc12)CN(Cc1ccccc1)CC3	38.5% (inactive)
CC1=C(C(=O)/C=C/c2ccc(N(C)C)cc2)C(c2ccccc2)NC(=S)N1 (stereo not drawn)	101% (inactive)
Nc1nc(Nc2ccccc2SSc2ccccc2Nc2nc(N)nc(-c3cccs3)n2)nc(-c2ccsc2)n1	56.2% (inactive)
COc1cc2c(cc1OC)C(=O)/C(=C/c1cc(C)c(O)c(C)c1)S2	42% (inactive)
COc1cc2c(=O)n(CCCN(C)C)c3c4cc5c(cc4ccc3c2cc1OC)OCO5	85.8% (inactive)
CCN(CC)CC[n+]1cc2cc(OC)c(OC)cc2c2ccc3cc4c(cc3c21)OCO4	16.2% (inactive)
O=C(Nc1ccc(NC(=O)c2cc(=O)[nH]c3ccccc23)cc1)Nc1cccc(Cl)c1	68.6% (inactive)
COc1ccc(/C=C2\Oc3cc(OCCCN4CCCCC4)ccc3C2=O)cc1OC	97.8% (inactive)
Cc1nc(N)nc(N[C@@H](C)c2nc3cccc(NCc4ccc(C(=O)NO)cc4)c3c(=O)n2-c2ccccc2)n1	22.3% (inactive)
Cc1ccc(/C=N/NC(=O)CSc2nc3ccccc3c(=O)n2Cc2ccc(S(N)(=O)=O)cc2)cc1	81.7% (inactive)
COc1cc(/C(C)=C(\c2ccc(Cl)cc2)c2ccc(OCCN3CCCC3)cc2)ccc1F	55.1% (inactive)
COc1cc2nc(-c3ccc(Cl)cc3)cc(OCCCN3CCOCC3)c2cc1OC	28.2% (inactive)
COc1ccc(NC(N)=NCCCOc2ccc(F)cc2)cc1	23.2% (inactive)
COC(=O)CNC(=O)[C@]12CCC(C)(C)C[C@H]1C1=CC[C@@H]3[C@@]4(C)Cc5c([nH]c6ccccc56)C(C)(C)[C@@H]4CC[C@@]3(C)[C@]1(C)CC2	57.1% (inactive)
C[C@H]1[C@H](C)CC[C@]2(C(=O)Nc3ccc4ncccc4c3)CC[C@]3(C)C(=CC[C@@H]4[C@@]5(C)CCCNC(C)(C)[C@@H]5CC[C@]43C)[C@H]12	78% (inactive)
COc1cc(NC(C)CCCNC(=O)CCC(=O)NCCCNCCCCCCCCCCNCCCNC(=O)CCC(=O)NCCCC(C)Nc2cc(OC)cc3cccnc23)c2ncccc2c1 (stereo not drawn)	28.5% [8 µM] (inactive)
CCCCCN1C=C/C(=C\C(=O)n2ccc3ccccc32)c2ccccc21	70% (inactive)

SMILES	growth
Cc1cc2nc3c4ccc(Br)cc4n(CCN(C)C)c3nc2cc1C	21.6% (inactive)
CC1(C)CC(=O)C2=C(C1)N(c1ccc(F)cc1F)C(N)=C(C#N)C2c1cc(Br)ccc1F (stereo not drawn)	110% (inactive)
C[C@H]1[C@H](C)CC[C@]2(C(=O)NCC#CCN3CCN(C)CC3)CC[C@]3(C)C(=CC[C@@H]4[C@@]5(C)Cc6c([nH]c7ccccc67)C(C)(C)[C@@H]5CC[C@]43C)[C@H]12	76.7% (inactive)
COc1cc2nc(-c3ccc(C(F)(F)F)cc3)cc(OCCCN3CCOCC3)c2cc1OC	16.2% (inactive)
O=C1c2c(c3c4cccc(F)c4[nH]c3c3ccc4ccccc4c23)C(=O)N1O	19.6% (inactive)
O=C1OC(Cc2ccccc2)C1c1ccccc1 (stereo not drawn)	93.7% (inactive)
COc1cccc(/C=N/NC(=O)c2cnn3c2NC(c2ccccc2)C3)c1Oc1ccccc1 (stereo not drawn)	79.8% (inactive)
COc1ccc(NC(=O)c2cc(NCc3cc(O)ccc3O)ccc2O)cc1	68.4% (inactive)
COc1cc2nc(-c3ccc(Cl)cc3)cc(OCCCN3CCCC3)c2cc1OC	32% (inactive)
COc1ccc(C/C(=C(\C)c2ccc(OCCN3CCCC3)cc2)c2ccc(OCCN3CCCC3)cc2)cc1	77.6% (inactive)
COc1cc(NC(C)CCCNC(=O)CCC(=O)NCCCNCCCCCCCCNCCCNC(=O)CCC(=O)NCCCC(C)Nc2cc(OC)cc3cccnc23)c2ncccc2c1 (stereo not drawn)	7.63% (active)
COc1ccc(Cc2cnc(NC(=O)c3ccc4c(c3)OCCO4)s2)cc1	42.8% (inactive)
CC(=O)N1c2ccccc2NC2=C(C(=O)NC2(C)C)C1c1ccco1 (stereo not drawn)	110% (inactive)
O=S(=O)(NCCNc1nccc(-c2c(-c3cccc(F)c3)nc3sccn23)n1)c1ccc(Cl)cc1	43.2% (inactive)
CC(Sc1nc2sc3c(c2c(=O)n1-c1ccc(Cl)cc1)CCCC3)C(=O)Nc1nc(-c2ccc(Br)cc2)cs1 (stereo not drawn)	98.2% (inactive)
C[C@@H](Nc1ncnc2ccc(-c3cnc(N)nc3)cc12)c1ccc(F)cc1	67.8% (inactive)
CC1(C)CC[C@]23CC[C@]4(C)[C@H](CC[C@@H]5[C@@]6(C)CCCNC(C)(C)[C@@H]6CC[C@]54C)[C@H]2[C@H]1OC3	2.46% (active)
COc1ccc(C(=O)c2nc3ccccc3n2CC(=O)c2ccc(Cl)cc2)cc1	35.2% (inactive)
